Most compounds without a hit are left out; they make up all but 2.1% or so of the library.
aSyn rescue: rescues yeast growth from alpha-synuclein toxicity | Potency, µM (titrated, usually from 46.1 µM), inactives show at the top dose growth rescue (activation), hits mostly activators | Yeast expressing alpha-synuclein, growth rescue, BacTiter-Glo, 24 h | 0.14% of 370,000 active; further: % of control where 0% means no effect; nearly all actives have a fitted effect of over 65% in size
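Readout is rescue of growth in alpha-synuclein-expressing yeast, so inhibitors of toxicity appear as activators. Growth after 24 hr at 30 deg C in galactose medium is quantified by luminescence.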
FUS yeast rescue: suppressors of FUS proteinopathy in yeast; AID 1347120; Potency, µM (doses to about 76.6 µM), usual class: activators; S. cerevisiae FUS-expressing, growth rescue, OD600, 24 h; 0.24% of 390,000 active;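 further: plate controls were DMSO vehicle for no effect and reference control for full effect; nearly all actives have a fitted effect of over 55% in size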
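FUS-expressing yeast, raffinose-pregrown, induced in 2% galactose minimal medium at OD 0.005; compounds in a dilution series, 24hr at 30C. Growth restoration read as absorbance at 600 nm. CP55940 positive control, DMSO negative.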
Abeta yeast res: A-beta toxicity reversal in yeast. Potency, µM (doses to about 46.1 µM), usual class: activators. AID 1347071. yeast expressing A-beta42, growth rescue, OD600, 48 h; response scale: 0% DMSO, 100% iron-clioquinol control. 0.063% of 410,000 active; further: nearly all actives have a fitted effect of over 55% in size
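Yeast growth medium received pinned compounds, then yeast cells expressing toxic A-beta were added; plates incubated at 30 C for 48 hr. Growth read as absorbance at 600 nm, normalized to DMSO and equimolar FeCl3 plus clioquinol controls.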
TDP43 rescue: TDP-43 toxicity inhibition in yeast. Potency, µM (titrated, usually from 46.1 µM), for the others: at the highest dose growth rescue (activation), usual class: activators. TDP-43 expressing yeast growth rescue, BacTiter-Glo, 24 h. 1.8% of 410,000 active; further: % of control where 0% means no effect; nearly all actives have a fitted effect of over 50% in size
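In this qHTS, compounds that restore growth of yeast expressing TDP-43 appear as activators. Cells (OD600=0.02, galactose medium, raffinose-pregrown) are incubated with compound 24 hr at 30 deg C and growth is quantified by BacTiter-Glo.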
* marks the source's active call; other numbers are inactive results; i = inactive; ? = inconclusive; . = not tested or not shown; [ ] = remark or other dose. The call rests on the fitted dose curve; in most records, active means well fitted curve in the direction sought with a large enough effect; inconclusive means small, poorly fitted or top-dose-only effect, or another doubt; inactive means no such curve, though single readings can be large; an effect the other way counts as inactive or inconclusive. Potency means the concentration at half of the fitted maximal effect.

SMILES	aSyn rescue	FUS yeast rescue	Abeta yeast res	TDP43 rescue
C#CCOc1c(Cl)cc(/C=C2/C(=O)ON=C2C)cc1OC	-9%	i	i	16µM*
S=c1[nH]nc(Cc2ccc(Br)cc2)n1/N=C/c1ccc(Cl)cc1	-14%	i	?	8.9µM*
CNc1nc(N)c([N+](=O)[O-])c(Nc2ccccc2OC)n1	13%	i	i	2.5µM*
Cc1ccc(C(=O)NC(=S)NCc2ccccc2)cc1	-9%	i	?	16µM*
COc1ccc(-c2cc(C(F)(F)F)nc(S(C)(=O)=O)n2)cc1	7%	i	i	13µM*
O=C(OCc1cn(Cc2ccc(F)cc2)nn1)N1CCCC1	.	i	.	.
CC(C)(C)c1ccc(C2=CC(c3ccccc3F)n3ncnc3N2)cc1 (stereo not drawn)	1%	?	i	-3%
Cn1c(SCc2ccc(F)cc2)nnc1-c1cnccn1	6%	i	i	10%
CC(O)COCC1OC2OC3C(COCC(C)O)OC(OC4C(COCC(C)O)OC(OC5C(COCC(C)O)OC(OC6C(COCC(C)O)OC(OC7C(COCC(C)O)OC(OC8C(COCC(C)O)OC(OC1C(OCC(C)O)C2OCC(C)O)C(OCC(C)O)C8OCC(C)O)C(OCC(C)O)C7OCC(C)O)C(OCC(C)O)C6OCC(C)O)C(OCC(C)O)C5OCC(C)O)C(OCC(C)O)C4OCC(C)O)C(OCC(C)O)C3OCC(C)O (stereo not drawn)	1%	.	.	.
CC1CCN(C(=O)C(C)OC(=O)CSc2ccc([N+](=O)[O-])cc2)CC1 (stereo not drawn)	-10%	i	i	35µM*
O=C(CS(=O)(=O)c1nc(-c2ccc(Cl)cc2)cn1-c1ccccc1)Nc1cccc(Cl)c1	.	?	i	?
COc1ccc(N=c2nc(-c3ccc(C)cc3)n(-c3ccccc3)s2)cc1	-22%	.	.	.
Cc1cccc(SCC(=O)Nc2ccc3c(c2)OCCO3)c1	23%	i	i	11µM*
CCCCCC[C@@H](CN(CCCC)S(C)(=O)=O)c1ccccc1	.	i	.	.
C=C1CCC[C@]2(C)C[C@H]3OC(=O)C(CN4CCCCC4CO)[C@H]3CC12 (stereo partly drawn)	-15%	i	i	13µM*
O=C(CC(O)CCc1ccccc1)c1ccc(O)cc1 (stereo not drawn)	-1%	i	?	10µM*
CCOc1cc(CCNC(=O)c2cc3sccc3n2CC)ccc1OC	.	i	.	.
O=C(c1ccco1)N1CCN(C(=O)c2ccc(-c3ccccc3Cl)o2)CC1	-3%[1.84 µM]	i	i	14µM*
CCCN(C)CCCOc1cc2nc(N3CCCN(C)CC3)nc(NC3CCN(C)CC3)c2cc1OC	17%	.	.	.
Clc1ccc(SCc2csc(N3CCOCC3)n2)cc1	3%	i	i	23%
Cc1c(NC(=O)C2CCCN(S(=O)(=O)c3ccc(Br)s3)C2)c(=O)n(-c2ccccc2)n1C (stereo not drawn)	.	i	.	.
Cc1cccc(N2CC(C(=O)Nc3nnc(SCC(=O)N4CCOCC4)s3)CC2=O)c1 (stereo not drawn)	-10%	18µM*	i	-11%
CC(C)c1ccccc1OCCNC(=O)c1cccnc1	5%	i	i	-10%[0.397 µM]
c1ccc(OCc2nc(-c3ccncc3)no2)cc1	4%	i	i	11µM*
O=C(COc1ccc(Cl)cc1)NCc1ccc(F)cc1	3%	i	i	11µM*
SMILES	aSyn rescue	FUS yeast rescue	Abeta yeast res	TDP43 rescue
COC(=O)C1CN(Cc2ccc(C)cc2)CCS(=O)(=O)N1Cc1cn(Cc2ccc(OC)cc2)nn1 (stereo not drawn)	.	i	.	.
COc1ccccc1N1CCN(C(=O)c2cccc(Oc3ccccc3)c2)CC1	5%	i	i	35µM*
CCN(CC)CCSc1nnc2c3cc(F)ccc3n(C)c2n1	.	i	i	-15%
COc1ccc(-c2nc(-c3ccccc3)c(-c3cc([N+](=O)[O-])ccc3C)[nH]2)cc1O	18%	i	i	9%
O=[N+]([O-])c1ccc(Nc2ccccc2F)nc1	-1%	i	i	18µM*
COc1cc(OC)cc(C(=O)NC(=S)NNC(=O)c2cnccn2)c1	3.5µM*	i	i	?
CC(C)(C)c1ccc(CC(=O)N2CCC2(C)C(=O)Nc2cnc3ccccc3c2)cc1 (stereo not drawn)	?	?	i	18µM*
CCCC/C=C1/C(c2ccccc2)N(Cc2ccc(OC)cc2OC)C2=NC(c3ccccc3)CC(=O)N21 (stereo not drawn)	.	i	.	.
CCN1CCN(Cc2ccc(NC(=O)c3cc(NC(=O)c4ccc5n[nH]nc5c4)cc(OC)c3)cc2C(F)(F)F)CC1	-6%	i	i	17%
Cc1ccc(-c2nc3c4ccccc4ccn3c2Cc2ccccc2)cc1	0%	?	i	0%
N#CC(=C1C=C(Br)C(=NO)C=C1Cl)c1ccc(Cl)cc1	-2%	i	i	?
CCN1C(=O)/C(=C\c2nc3ccccc3c(=O)n2CC)c2ccccc21	6%	i	i	13µM*
Cc1cccc(C2C=C(c3ccc(F)cc3)Nc3nc4ccccc4n32)c1 (stereo not drawn)	.	i	i	32µM*
CC(=O)Nc1c(-c2ccc(F)cc2)nc2ncccn12	.	i	.	.
CCOC(=O)c1ccc(Nc2c(-c3ccc(N(C)C)cc3)nc3nc[nH]n23)cc1	.	i	i	?
COc1ccc(NC(=O)CCC(=O)c2cccs2)cc1S(=O)(=O)Nc1ccc(Cl)cc1	2%	.	i	27%
CCn1c(SC(C)C(=O)Nc2ccc(C)cc2)nnc1-c1ccccc1 (stereo not drawn)	1%	.	.	.
COc1ccc(OC)c(CCNC(=O)Cn2ccc3cc(S(=O)(=O)N4CCCCC4)ccc32)c1	.	35µM*	i	-2%
CCc1ccc(CNC(=O)CN2CCSc3ccccc32)cc1	11%	i	?	25µM*
CCOC(=O)N1CCC(NC(=O)c2ccc3c(c2)N(Cc2ccc(F)cc2)C(=O)c2ccccc2S3(=O)=O)CC1	.	25µM*	i	-17%
CCn1c(=O)sc2cc(NS(=O)(=O)c3ccc(F)c(C)c3)ccc21	.	i	i	0%
Cc1ccc(C(=O)Nc2ccccc2)cc1S(=O)(=O)Nc1ccc(Br)cc1	.	i	i	13µM*
O=C(Oc1oc(-c2ccco2)nc1C=Nc1ccccc1)c1ccoc1	?	i	i	-22%
Cc1ccccc1NS(=O)(=O)c1ccc2[nH]cc(C(=O)NC3CCCCC3)c(=O)c2c1	.	?	i	24%
Cc1ccc(S(=O)(=O)N2CCN(C(=O)CCN3C(=O)c4ccccc4C3=O)CC2)cc1C	2%	i	i	16µM*
SMILES	aSyn rescue	FUS yeast rescue	Abeta yeast res	TDP43 rescue
O=C1SC(Nc2ccccc2)C(=O)N1c1ccccc1 (stereo not drawn)	-4%	.	.	.
COc1cc(Cl)c(CC(=O)NO)cc1OC	-4%	.	.	.
CC(=O)Oc1oc(-c2ccccc2)nc1C=Nc1ccccc1	-11%	.	i	-86%
O=C(COc1ccccc1)NNC(=S)NC(=O)c1ccc(Cl)cc1Cl	?	i	?	3.5µM*
CN1C(=O)c2cc(NC(=O)Nc3ccccc3)ccc2OC[C@H]2O[C@@H](CC(=O)NC3CCC3)CC[C@@H]21	.	i	.	.
c1ccc(Cn2ccc3ccc(-c4ccc5ccn(Cc6cccc(-c7cccs7)c6)c5c4)cc32)cc1	.	i	.	.
CC1(Cc2ccc(Cl)c(Cl)c2)C(=O)Nc2c(Cl)ccc(Cl)c21 (stereo not drawn)	?	i	i	22%
C#CCOCCOCCOCCNc1nc(N2CCN(C(=O)CCCCCCCCCCNC(=O)[C@@H](CCSC)n3cc(CCO)nn3)CC2)nc(N2CCN(C(=O)CCCCCCCCCCNC(=O)[C@H](CCC(=O)O)n3cc(CCCCCN)nn3)CC2)n1	-21%	11µM*	i	19%
CN(CCCc1cnc[nH]1)C(=S)NCCCN(Cc1ccc(Cl)cc1)c1ccc(Br)cn1	-19%	.	.	.
CCOC(=O)C1CCN(C2=NC(=O)/C(=C/c3ccc(Cl)cc3)S2)CC1	6%	i	i	20µM*
COc1cccc(CNC(=O)CSCc2cnn(-c3ccccc3)c2-n2cccc2)c1OC	21%	i	i	?
Cc1ccc(S(=O)(=O)N2CCN(c3nc(-c4cccs4)cc4ccccc34)CC2)cc1	-7%	.	.	.
